SARS PLpro yeast: inhibitors of SARS-CoV papain-like protease in yeast; S. cerevisiae expressing SARS-CoV PLpro, growth rescue; Potency, µM (series often up to 32.9 µM), usual class: activators; 0.19% of 330,000 active; AID 485353; calls by dose curve; further: nearly all actives have a fitted effect of over 55% in size
AmpC inh detg: blocks E. coli AmpC beta-lactamase in detergent assay. P00811. AmpC hydrolysis of nitrocefin, absorbance 480 nm, 0.01% Triton. Potency, µM (doses to about 114 µM), actives largely listed as inhibitors. 0.041% of 370,000 active. AID 485294; further: nearly all actives have a fitted effect of over 25% in size
Target sequence (P00811 whole entry, looked up): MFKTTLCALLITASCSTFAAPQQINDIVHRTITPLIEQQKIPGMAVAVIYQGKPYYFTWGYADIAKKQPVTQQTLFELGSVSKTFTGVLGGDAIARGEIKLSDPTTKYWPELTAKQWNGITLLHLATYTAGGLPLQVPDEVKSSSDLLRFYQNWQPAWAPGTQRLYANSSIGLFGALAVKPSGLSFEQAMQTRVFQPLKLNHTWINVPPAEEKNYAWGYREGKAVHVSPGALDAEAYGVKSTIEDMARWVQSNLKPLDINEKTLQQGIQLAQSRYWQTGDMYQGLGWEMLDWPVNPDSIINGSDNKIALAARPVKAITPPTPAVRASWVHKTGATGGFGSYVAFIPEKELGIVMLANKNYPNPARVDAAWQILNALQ
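20 mM phosphate pH 7.0 + 0.01% (detergent screen) or 0.0001% Triton X-100; 5.3 nM AmpC reagent; cpd preinc 15 min RT; nitrocefin (800 uM stock) to start; A480 q20 s × 4 min; Activity was normalised to no-enzyme and no-compound control wells.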
Sm TGR inh: inhibitors of Schistosoma mansoni thioredoxin glutathione reductase; purified TGR, DTNB reduction, TNB absorbance 405 nm; Potency, µM (series often up to 114 µM), hits mostly inhibitors; 3% of 360,000 active; AID 485364; further: nearly all actives have a fitted effect of over 60% in size
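Kinetic colorimetric format: TGR-catalysed, NADPH-driven DTNB reduction monitored via TNB absorbance. Enzyme dispensed at 20 nM; compound exposure 15 min at room temperature before reaction start.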
AmpC no deterg: inhibitors of E. coli AmpC beta-lactamase without detergent | AmpC nitrocefin hydrolysis, absorbance 480 nm, 0.0001% Triton | Potency, µM (titrated, usually from 57.1 µM), hits mostly inhibitors | 0.52% of 330,000 active | AID 485341; further: nearly all actives have a fitted effect of over 20% in size
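AmpC (5.3 nM in the dispensed reagent) in 20 mM phosphate pH 7.0 with 0.01% (detergent screen) or 0.0001% Triton X-100 was preincubated with compounds for 15 min at room temperature. Nitrocefin was then added from an 800 uM solution, and hydrolysis was followed at 480 nm.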
Pf growth 48h: inhibits P. falciparum growth in the first generation, 48 h; 5.9% of 310,000 active; AID 504832; Potency, µM (titrated, usually from 28.7 µM), usual class: inhibitors; P. falciparum luciferase growth in erythrocytes, 48 h
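Firefly luciferase activity from engineered P. falciparum reports growth; inhibitors lower the luminescent signal. Cultures contained 2% hematocrit erythrocytes at 0.1% final parasitemia.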
Pf growth 96h: P. falciparum growth inhibition at 96 hour, primary screen for plastid delayed-death inhibitors | P. falciparum luciferase reporter growth, 96 h | Potency, µM (series often up to 28.7 µM), actives largely listed as inhibitors | 6.9% of 320,000 active | AID 504834
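Plates of compound plus infected erythrocytes (2% hematocrit, 0.05% parasitemia final) incubate 96 hours, 37 C, 5% CO2. Detection reagent added; reduced luminescence from the parasites' luciferase reporter flags inhibition.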
Each line names hits and unclear results; the compound was inactive in the other large screens. This is a sample that favours compounds with a hit; in the whole collection about 12% have one here. Unless noted, the call rests on the fitted dose curve; in most records, active means well fitted curve in the direction sought with a large enough effect; inconclusive means small, poorly fitted or top-dose-only effect, or another doubt; inactive means no such curve, though single readings can be large; an effect the other way counts as inactive or inconclusive.

COc1ccccc1Nc1nnc(SCC(=O)NC2CC2)s1	Pf growth 48h inconclusive, Pf growth 96h inconclusive
Cc1cnc(C(=O)OCC(=O)N2CC(C)CC(C)C2)cn1 (configuration not stated)	none (no result: AmpC inh detg, Sm TGR inh, Pf growth 48h, Pf growth 96h)
Cc1ccc(CSc2ncn(-c3ccccc3)n2)cc1	Pf growth 96h inconclusive (no result: Pf growth 48h)
COc1c(C)cc(C(=O)C2CCCN(C3CCOCC3)C2)cc1C (configuration not stated)	Sm TGR inh 12.6µM
O=C(NCC(c1cccnc1)N1CCN(c2ccc(F)cc2)CC1)c1cccc(Cl)c1 (configuration not stated)	AmpC inh detg inconclusive, Pf growth 48h 11.7µM
CN(C)N1C(N)=C(C#N)C(c2ccc3c(c2)OCO3)C2=C1CCCC2=O (configuration not stated)	Pf growth 48h inconclusive
COc1cc(/C=C/CN2CCN(CCC(C)C)C(CCO)C2)ccc1O (configuration not stated)	Sm TGR inh 12.6µM
CN1c2ccccc2C2(C)CCCC3=Cc4cc([N+](=O)[O-])cc([N+](=O)[O-])c4OC312 (configuration not stated)	Pf growth 48h 5.86µM, Pf growth 96h inconclusive
COc1cccc(/C(C#N)=C/c2c(-c3ccc(Cl)cc3)nc3c(C)cccn23)c1	Pf growth 48h 1.31µM, Pf growth 96h inconclusive
CCOc1ccc(OCC)c(NC(=O)CN2CCN(c3cccc(C)c3)C(C)C2)c1 (configuration not stated)	AmpC inh detg inconclusive, Pf growth 48h 13.1µM, Pf growth 96h inconclusive
O=C(NC1CCCc2c1cnn2-c1ccccc1F)c1ccccc1N1CCOCC1 (configuration not stated)	Pf growth 48h inconclusive
CCCCSc1nc2c(c(C(F)(F)F)c1C#N)CCC2	Pf growth 96h inconclusive (no result: Pf growth 48h)
Cc1cc(NS(=O)(=O)c2ccc(NC(=S)NC(=O)c3ccccc3)cc2)no1	Sm TGR inh 50.1µM, Pf growth 96h inconclusive
CNS(=O)(=O)c1cnccc1N1CCN(c2cccc(Cl)c2)CC1	Pf growth 48h inconclusive, Pf growth 96h inconclusive (no result: SARS PLpro yeast, AmpC no deterg)
COc1ccccc1/C=N/N1C(=O)C(CC(=O)Nc2ccc([N+](=O)[O-])cc2OC)SC1=Nc1cccc(C)c1C (configuration not stated)	Pf growth 48h 3.7µM, Pf growth 96h inconclusive (no result: Sm TGR inh)
CCC(=O)c1ccc(OCC(=O)c2ccc3c(c2)NC(=O)CO3)cc1	none
CC(C)(C)c1cnnn1-c1ccc(C(=O)CCl)cc1	AmpC inh detg inconclusive, Sm TGR inh 8.9µM
CCOC(=O)C1=C(C)Nc2ccccc2N/C1=N\S(=O)(=O)c1ccccc1	AmpC inh detg inconclusive, Pf growth 96h inconclusive
COc1ccc(S(=O)(=O)n2nc(-c3ccco3)nc2NCc2ccc(C(C)C)cc2)cc1	none (no result: SARS PLpro yeast, AmpC no deterg, Pf growth 48h, Pf growth 96h)
COc1ccc(NC(=O)COc2cccc3c2CCN(Cc2cccnc2)C3=O)cc1	Pf growth 48h inconclusive, Pf growth 96h inconclusive
COc1cccc(CNc2ncnc3ccc(-c4c(C)noc4C)cc23)c1	AmpC inh detg inconclusive, Pf growth 48h 4.1µM, Pf growth 96h 5.9µM
Cn1c(COc2cccc3cccnc23)nnc1SCC(=O)O	Pf growth 96h 10.4µM
CCc1cc2ccccc2nc1Cl	none (no result: Sm TGR inh)
CCN(CC)C(=O)CSc1nnc(-c2ccco2)n1Cc1ccco1	Sm TGR inh 50µM
CCN(c1ccccc1)S(=O)(=O)c1ccc(Cl)c(C(=O)OCC(=O)NC(=O)C(C)C)c1	Pf growth 48h inconclusive
Cc1ccc(CSc2nccc(-c3c(C)nc4ccccn34)n2)cc1	Pf growth 48h 13µM, Pf growth 96h inconclusive
CCNC(=S)Nc1cccc(S(=O)(=O)Nc2ccccc2OC)c1	Sm TGR inh 1.8µM
COc1cccc(CN2CC(C(=O)NCCOc3cccnc3)CCC2=O)c1 (configuration not stated)	Pf growth 96h inconclusive
COc1ccc(/C=C/CN2CCN(CC(C)C)C(CCO)C2)cc1 (configuration not stated)	Pf growth 48h inconclusive, Pf growth 96h 4.15µM
CCN1CCCC1CNC(=O)C(=O)NC(C)C (configuration not stated)	none
CCN(CC(O)CON=C1c2ccccc2-c2ccccc21)S(=O)(=O)c1ccc(Cl)cc1 (configuration not stated)	AmpC inh detg inconclusive, Pf growth 48h inconclusive, Pf growth 96h inconclusive
CCN1C(=O)[C@H]2[C@@H](c3ccc(C)cc3)N3C(=O)N(c4cccc(Br)c4)C(=O)[C@@]3(CC(C)C)[C@H]2C1=O	Pf growth 48h inconclusive, Pf growth 96h 15µM
CCOCCCNC(=O)/C(C#N)=C/c1ccc(-c2ccc(S(=O)(=O)N3CCOCC3)cc2)o1	Sm TGR inh inconclusive, Pf growth 96h 13.1µM
Cc1noc(C)c1COc1ccccc1C(=O)NC(C)c1ccc(Cl)cc1 (configuration not stated)	Pf growth 48h 13µM, Pf growth 96h 5.2µM
COc1ccc(C(=O)Nc2ccnn2C2CCN(C(C)CSC)CC2)cc1 (configuration not stated)	AmpC inh detg inconclusive, Pf growth 96h 2.9µM
Cc1ccc(C(c2nnnn2Cc2ccccc2)N2CC=C(c3ccc(F)cc3)CC2)cc1 (configuration not stated)	Pf growth 48h inconclusive
Cc1ccc(C)c(N2CCN(C(=O)C(C)n3c(C)c4cnn(-c5ccccc5)c(=O)c4c3C)CC2)c1 (configuration not stated)	none (no result: SARS PLpro yeast, AmpC no deterg, Pf growth 48h, Pf growth 96h)
Cc1nn(C)cc1S(=O)(=O)N1CCN(c2cccc(Cl)c2)CC1	Pf growth 96h inconclusive
O=C(Sc1ccc(Cl)cc1)c1cccc(Cn2cc(C(F)(F)F)ccc2=O)c1	Sm TGR inh 20µM
O=C(Nc1ccc(F)cc1F)N1CCCN(c2ccc([N+](=O)[O-])cn2)CC1	Pf growth 48h inconclusive, Pf growth 96h inconclusive
COc1cc(/C=N/NC(=O)COc2ccc(Cl)cc2)ccc1OS(=O)(=O)c1ccc(C)cc1	Pf growth 48h inconclusive (no result: Pf growth 96h)
CC(=O)[C@@H]1[C@@H](C(=O)c2ccc(F)cc2)[C@]2(C(=O)Nc3ccccc32)[C@H]2C=Cc3cc(F)ccc3N12	AmpC inh detg inconclusive, Sm TGR inh 50.1µM, Pf growth 48h inconclusive, Pf growth 96h inconclusive
Oc1ccccc1-c1nc(NCc2ccccc2)c2ccccc2n1	Pf growth 48h inconclusive, Pf growth 96h inconclusive
CCn1c(CNC(=O)c2ccc(Cl)cc2)nnc1SCC(=O)NC1=NCCS1	Pf growth 96h 8.3µM
Nc1c(C(=O)NCc2ccco2)c2nc3ccccc3nc2n1CCc1ccccc1F	Sm TGR inh 25.1µM, Pf growth 48h 10.4µM (no result: Pf growth 96h)
COCCCNC(=O)C1CCN(C(=O)c2ccc(-n3ccc4ccccc43)s2)CC1	none (no result: SARS PLpro yeast, AmpC no deterg, Pf growth 48h, Pf growth 96h)
CCc1nc2sc3c(N4CCC(C)CC4)ncnc3c2c2c1CCCC2	none (no result: SARS PLpro yeast, AmpC no deterg, Pf growth 48h, Pf growth 96h)
Cc1cc(C)cc(NC(=O)CCS(=O)(=O)c2cccc3nsnc23)c1	none (no result: SARS PLpro yeast, AmpC no deterg, Pf growth 48h, Pf growth 96h)
Cc1ccc2cc(CCl)c(Cl)nc2c1	Sm TGR inh 25µM
OCCNc1nc(C2CC2)nc2c1nnn2Cc1ccccc1Cl	AmpC inh detg inconclusive, Pf growth 96h inconclusive
Cc1ccc2[nH]c(C(=O)N/N=C/c3ccccc3C(=O)O)c(-c3ccccc3)c2c1	Pf growth 96h 0.738µM
Cc1ccc(S(=O)(=O)N2CCOC23CCN(C(=O)c2ccc(Cl)cc2Cl)CC3)cc1	Sm TGR inh 7.9µM, Pf growth 48h inconclusive
CC1CCN(C(=O)Cn2cc(SCC(=O)NCc3ccccc3Cl)c3ccccc32)CC1	none (no result: SARS PLpro yeast, AmpC no deterg, Pf growth 48h, Pf growth 96h)
